Data as given in PubChem BioAssay (Tox21).
The source made the active and inactive calls. A call without a number means that no potency is given here. Calls come from the whole dose curve.

Target: Gonadotropin-releasing hormone receptor (Homo sapiens) (UniProt P30968)
Test: Human gonadotropin-releasing hormone receptor (GnRHR) small molecule agonists, calcium flux assay in GnRHR-HEK293 cells (AID 1920063); note: nearly all actives have a fitted effect of over 35% in size
Procedure, shortened: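 HEK293 cells stably expressing human GnRHR were dye-loaded for 1 h at 37 C. Compound was added in agonist mode and fluorescence (Ex/Em 480/540) recorded kinetically for 3 min. Fifteen concentrations, triplicates.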

Chain of Gonadotropin-releasing hormone receptor (Homo sapiens) (P30968 whole entry, looked up): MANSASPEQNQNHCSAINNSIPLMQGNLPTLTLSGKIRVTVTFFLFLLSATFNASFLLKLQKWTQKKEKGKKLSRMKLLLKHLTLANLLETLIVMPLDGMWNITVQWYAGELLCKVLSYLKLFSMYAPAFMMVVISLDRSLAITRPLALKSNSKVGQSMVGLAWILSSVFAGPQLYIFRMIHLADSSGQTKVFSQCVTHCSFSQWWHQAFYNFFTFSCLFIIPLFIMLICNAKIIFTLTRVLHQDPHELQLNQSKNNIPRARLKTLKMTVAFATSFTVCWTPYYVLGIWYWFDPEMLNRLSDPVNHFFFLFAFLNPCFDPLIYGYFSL

Structure (SMILES)	Potency	activity change
CC1(C)[C@H]2CC[C@]1(C)C(=O)C2	inactive	–
CC(C)(C)C(=O)C(=O)O	inactive	–
C[C@H]1C[C@H]2[C@@H]3CCC4=CC(=O)C=C[C@]4(C)[C@H]3C(=O)C[C@]2(C)[C@@]1(O)C(=O)CO	inactive	–
CCCCN(CCCC)C(C(N)=O)c1ccc(OC)cc1 (configuration not stated)	inactive	–
CCN(CC)c1ccc(C=O)cc1	inactive	–
OC[C@@H](O)C(O)[C@@H](O)CO (some centres not stated)	inactive	–
CN1C(=O)c2ccc([N+](=O)[O-])cc2C1=O	inactive	–
CCn1ccnc1CC1COc2ccccc2O1 (configuration not stated)	inactive	–
Nc1ccc(C(=O)N2CC3CC(CN(Cc4ccccc4)C3)C2)cc1	inactive	–
O=C(O)c1cc(Cl)cc(Cl)c1	inactive	–
COC(C)(OC)OC	inactive	–
COc1ccc(OC)c(N=Nc2c(O)ccc3ccccc23)c1	inactive	–
CCC(=O)CC(C)CC (configuration not stated)	–	-1.45% [at 0.217 µM, hits give high values] (inactive)
Nc1ccc(Cl)cc1[N+](=O)[O-]	inactive	–
CCN(CC)CCOC(=O)C(c1ccccc1)c1ccccc1	inactive	–
O=S(=O)(O)CCO	inactive	–
Cc1cccc(Oc2ccccc2)c1	inactive	–
Cc1ccc(NC(N)=O)cc1	inactive	–
COC(=O)c1c(C)cc(O)c(C)c1O	inactive	–

Structure (SMILES)	Potency	activity change
Cc1ccc(O)cn1	inactive	–
CC1(C)CC(N)CC(C)(C)N1	inactive	–
O=C(O)c1ccccc1C(=O)Nc1ccc(S(=O)(=O)Nc2nccs2)cc1	inactive	–
CC(C)(C#N)Nc1nc(Cl)nc(NC2CC2)n1	inactive	–
OCCCO	inactive	–
O=C(O)C(O)[C@H](O)[C@@H](O)[C@H](O)[C@H](O)CO (some centres not stated)	inactive	–
NC(CO)C(=O)NNCc1ccc(O)c(O)c1O (configuration not stated)	inactive	–
C[C@]12CCC(=O)C=C1CC[C@@H]1[C@@H]2CC[C@@]2(C)[C@H]1CC[C@]2(O)C(=O)CO	inactive	–
CCCOc1ccccc1-c1nc2n[nH]nc2c(=O)[nH]1	inactive	–
CCOC(=O)C1=C(C)NC(C)=C(C(=O)OC)C1c1cccc([N+](=O)[O-])c1 (configuration not stated)	inactive	–
CC[N+](CC)(CC)CCOc1cccc(OCC[N+](CC)(CC)CC)c1OCC[N+](CC)(CC)CC	inactive	–
CCCCCCCCCC(=O)OCC	inactive	–
CC(C)CCCCCCOC(=O)CCCCC(=O)OCCCCCCC(C)C	inactive	–
CCn1nc(Cc2ccccc2)cc1C1CCN(C[C@H]2C[C@H](N(C)[C@@H](C(=O)O)C(C)C)C[C@@H]2c2cccc(F)c2)CC1	inactive	–
CN1CCN(C2Cc3ccccc3Sc3ccc(Cl)cc32)CC1 (configuration not stated)	inactive	–
Cc1cccc2nccnc12	inactive	–
FC(F)(F)C(F)(F)C(F)(F)C(F)(F)CCI	inactive	–
C=CCCCC	inactive	–
